DT40 TDP1 no CPT – qHTS for Inhibitors of human tyrosyl-DNA phosphodiesterase 1 (TDP1): qHTS in cells in absence of CPT. DT40 Tdp1-/- hTDP1 cells, no CPT, ATP luminescence, 48 h. Potency, µM (highest dose often 46.2 µM), inactives show at the highest dose activity change, negative = growth inhibition, most hits filed as inhibitors. hit rate 15% among 420,000. AID 686978, 2013; further: nearly all actives have a fitted effect of over 55% in size
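Chicken DT40 Tdp1-/- cells stably complemented with human TDP1 were seeded at 400 cells/well with DMSO in place of 20 nM camptothecin. After compound pinning, cells grew at least 48 hr at 37 °C; viability read by CellTiter-Glo luminescence.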
VP16 counter – inhibits Gal4-VP16 luciferase reporter, ROR gamma counter-screen. Potency, µM (series often up to 53.6 µM), without a hit: at the highest dose activity, negative = inhibition, most hits filed as inhibitors. Drosophila S2 Gal4-VP16 UAS-luciferase, luminescence, 20 h. hit rate 3.5% among 310,000;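 further: Gal4-VP16 expression switched on by copper sulfate through the metallothionein promoter; nearly all actives have a fitted effect of over 50% in size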
RORg inh – ROR gamma (mouse) transcription inhibition; P51450; Drosophila S2 Gal4-RORgamma UAS-luciferase reporter, 20 h; Potency, µM (highest dose often 53.6 µM), for the others: at the highest dose activity change, negative = inhibition, most hits filed as inhibitors; hit rate 5.4% among 310,000; AID 2551; further: nearly all actives have a fitted effect of over 60% in size
Target sequence (P51450 whole entry, looked up, the tested form may be a part): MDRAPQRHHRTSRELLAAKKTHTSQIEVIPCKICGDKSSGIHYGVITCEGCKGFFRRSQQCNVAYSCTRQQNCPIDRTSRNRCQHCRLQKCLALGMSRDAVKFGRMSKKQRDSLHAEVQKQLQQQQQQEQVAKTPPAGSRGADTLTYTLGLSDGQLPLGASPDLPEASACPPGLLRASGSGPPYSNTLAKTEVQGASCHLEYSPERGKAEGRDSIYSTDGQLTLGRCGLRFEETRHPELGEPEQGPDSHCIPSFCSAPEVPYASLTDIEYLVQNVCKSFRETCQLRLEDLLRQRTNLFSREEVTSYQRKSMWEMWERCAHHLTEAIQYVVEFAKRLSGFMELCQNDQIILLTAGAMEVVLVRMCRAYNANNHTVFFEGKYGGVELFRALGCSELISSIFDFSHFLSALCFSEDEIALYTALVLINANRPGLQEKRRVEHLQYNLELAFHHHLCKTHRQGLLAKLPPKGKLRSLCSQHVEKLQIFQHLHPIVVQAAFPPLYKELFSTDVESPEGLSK
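ROR gamma transcriptional activity was tracked as Gal4-UAS luciferase output in stably transfected Drosophila Schneider cells, with compound added 1 hr before 700 uM copper sulfate induction and a 20 hr ambient-temperature incubation.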
DT40 TDP1 CPT – growth inhibition of DT40 Tdp1-/-;hTDP1 cells with camptothecin (screen for TDP1 inhibitors) | chicken DT40 Tdp1-/-;hTDP1 cells + 20 nM CPT, ATP luminescence, 48 h | Potency, µM (highest dose often 46.2 µM), for inactives: at the highest dose activity change, negative = growth inhibition, most hits filed as inhibitors | hit rate 12% among 420,000; further: nearly all actives have a fitted effect of over 55% in size
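Cell growth measured by CellTiter-Glo luminescence after a minimum 48 h, 37 C compound exposure with 20 nM CPT in Tdp1-knockout DT40 cells stably expressing hTDP1, seeded 400/well; qHTS titration format.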
TDP1 inh – inhibitors of human tyrosyl-DNA phosphodiesterase TDP1. Potency, µM (series often up to 130 µM), inactives show at the top dose activity change, negative = inhibition, hits mostly inhibitors. hit rate 0.28% among 350,000. AID 485290. recombinant TDP1, AlphaScreen DNA substrate cleavage; further: nearly all actives have a fitted effect of over 40% in size
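Compounds were preincubated with Tdp1 (1 nM final) for 15 min at room temperature before substrate (15 nM final) started a 5 min reaction; beads (10 ug/ml final) were then added for 10 min before AlphaScreen detection.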
* hit, by the source's call; ? = inconclusive; . = no result shown; [ ] = another dose, or the depositor's remark. This is a sample that favours compounds with a hit; in the whole collection about 19% have one here. The call rests on the fitted dose curve; in most records, active means well fitted curve in the direction sought with a large enough effect; inconclusive means small, poorly fitted or top-dose-only effect, or another doubt; inactive means no such curve, though single readings can be large; an effect the other way counts as inactive or inconclusive. On the % scale 0 is the no-effect control and ±100 the full control effect; potency means the concentration at half of the fitted maximal effect.

SMILES	DT40 TDP1 no CPT	VP16 counter	RORg inh	DT40 TDP1 CPT	TDP1 inh
C=CCSc1nc2ccccc2n1C(=O)/C=C/c1cc(OC)c(OC)c(OC)c1	2.1µM*	5µM*	3.5µM*	2.3µM*	3%
COCCNc1nc(=S)[nH]c2cc(OC)c(OC)cc12	1%	-4%	-19%	-19%	0%
CCCCC#Cc1ccc(C(=O)NNC(=O)Nc2cc(Cl)cc(Cl)c2)o1	-18%	6%	-2%	1%	0%
COc1ccc(Cc2nn3c(-c4cc(OC)c(OC)c(OC)c4)nnc3s2)cc1	?	-4%	2%	?	5%
CCOc1ccc(/C(O)=C2/C(=O)C(=O)N(c3ccccn3)C2c2ccc(F)cc2)c(C)c1 (configuration not stated)	?	15%	41%	?	.
c1ccc(-c2ccc(-c3nc(-c4ccccn4)no3)cc2)cc1	10µM*	1.4µM*	2.5µM*	12µM*	-4%
CCc1ccc(NC(=O)C(CC)Sc2nc3cc4c(cc3c(=O)n2Cc2ccco2)OCO4)cc1 (configuration not stated)	?	-9%	0%	18µM*	1%
Cc1cc(Br)ccc1OCCCCNC(C)(C)C	21µM*	-9%	-10%	?	-3%
CC(C)Cc1nc2oc3c(N4CCN(CCO)CC4)ncnc3c2c2c1CCCC2	13µM*	-12%	?	13µM*	8%
COc1ccc(C(CNC(=O)c2c(C)nn(Cc3ccc(C)cc3)c2Cl)N2CCOCC2)cc1 (configuration not stated)	23µM*	.	.	?	1%
COc1cc2nc3occc3c(OC)c2cc1OC	-22%	-1%	-11%	-29%	0%
CCN1CCN(c2cc(C)c3cc(NC(=O)c4ccc(C)c(C)c4)ccc3n2)CC1	18µM*	-5%	-34%	?	.
CC1(C(=O)NCc2cccc(Cl)c2)Cc2c(-c3ccccc3)ccnc2O1 (configuration not stated)	8.2µM*	.	.	16µM*	.
CCn1c(C)c(C)c2cc(C(=O)NCCCN3CCCCCC3)ccc21	-30%	-10%	-15%	?	10%
c1ccc(CNc2nc(Oc3ccncc3)c3sccc3n2)cc1	-14%	.	.	-23%	.
CN(c1ccccc1)S(=O)(=O)c1cccc(C(=O)Nc2ccc(N3CCOCC3)cc2)c1	18µM*	.	.	?	0%
CCOC(=O)c1c(CSc2ccccc2)oc2cc(Br)c(O)c(CN(C)C)c12	?	-7%	4%	16µM*	6%
N#C/C(=C\c1c(Oc2ccc(Cl)cc2)nc2ccccn2c1=O)C(=O)NC1CCS(=O)(=O)C1 (configuration not stated)	?	-7%	-22%	-14%	9%
COc1cc2c(cc1OC)CN(C(=O)c1ccc(S(=O)(=O)N(C)c3ccccc3)cc1)CC2	15µM*	-6%	-3%	?	6%
COc1cc(C(=O)NC(=S)Nc2ccc3c(c2)OCO3)cc(OC)c1OC	-8%	?	14µM*	-2%	-4%
CC(C)N(Cc1cn(C)nc1-c1cccc(Cl)c1)Cc1nccn1C	?	?	7.9µM*	?	.
Cc1nc2ccc(C(=O)Nc3cccc([N+](=O)[O-])c3)cc2s1	18µM*	2%	4%	?	-10%
NC1=C(Cl)C(=O)c2ccccc2C1=O	4.6µM*	.	.	5.2µM*	.
CC[C@]12c3[nH]c4cc(-c5ccco5)ccc4c3CCN1C(=O)[C@@H](CC(=O)NCCC1=CCCCC1)C[C@@H]2C(=O)N1CCN(C(=O)C2CC2)CC1	?	.	.	?	3%[56.1 µM]
CCOC(=O)[C@]12CCCC=C1N(CCC1=CCCCC1)C(=O)[C@H](CC(=O)NCc1cccc(C(F)(F)F)c1)C2	?	.	.	18µM*	.
SMILES	DT40 TDP1 no CPT	VP16 counter	RORg inh	DT40 TDP1 CPT	TDP1 inh
Cc1ccc(NC(=O)Cn2cc(C(=O)c3ccco3)c3ccccc32)cc1	15µM*	.	.	?	3%
Cc1cccc(-c2cccc(NC(=O)C3CCCN(Cc4cccnc4)C3)c2)c1 (configuration not stated)	?	-9%	3%	?	5%
Cc1ccc(NC(=O)C2CCN(c3nc4ccccc4nc3C(F)(F)F)CC2)cc1C	?	.	.	?	0%
CCC(C(=O)NCCCN1CCCC1=O)n1c2ccccc2c2nc(=O)cc(C)n21 (configuration not stated)	10%	-4%	-17%	3%	1%
COc1ccc2c(c1)OCC(Cc1ccc(OC)c(O)c1)C2=O (configuration not stated)	0.58µM*	2%	?	0.73µM*	8%
COc1cccc(C(=O)Nc2cccc(C(=O)OCc3cc(=O)n4nc(C(C)C)sc4n3)c2)c1	-16%	.	.	-11%	-4%
Cn1cnc([N+](=O)[O-])c1Oc1cccc(O)c1	23µM*	13µM*	-30%	?	4%
CN(C)N=Nc1ccc(S(=O)(=O)NC(Cc2ccccc2)C(=O)O)cc1 (configuration not stated)	?	-5%	-45%	-9%	.
CCOc1ccc(NC(=S)NCc2ccco2)cc1	-2%	?	14µM*	3%	3%
O=S(=O)(c1cc(Cl)ccc1Cl)N1CCc2ccccc21	?	-2%	-4%	?	.
Cc1nn(C(C)C(=O)O)c(=O)c2c1sc1ccccc12 (configuration not stated)	0%	2%	8%	5%	3%
CC1CCC2C(C)C3C(CC4[C@@H]5CC=C6C[C@@H](O)CC[C@]6(C)C5CC[C@]34C)N2C1 (some centres not stated)	.	-5%	-22%	.	5%
CCNC(=S)N(CCc1c(C)[nH]c2ccc(C)cc12)Cc1cccnc1	29µM*	7%	-1%	?	.
Cc1ccc(S(=O)(=O)c2ccc([N+](=O)[O-])o2)cc1	0.18µM*	.	.	0.033µM*	.
CC(C)(C)NS(=O)(=O)c1ccc(CCC(=O)NCc2cccnc2)cc1	2%	4%	-17%	-10%	-1%
O=C(NCCOc1cccc2cccnc12)c1cccs1	-12%	5%	-4%	-8%	0%
CC(=O)NCCN=C(C)c1sc2ccccc2c1O	-8%	3%	0%	-7%	-6%
CN(C(=O)c1cnc(N2CCN(c3ncccn3)CC2)c2ccccc12)c1ccc(Cl)cc1	21µM*	-7%	19%	?	0%
